The source of these data is PubChem BioAssay AID504832 (National Center for Advancing Translational Sciences (NCATS), 2011).

In all, about 310,000 compounds went through this assay and about 18,000 (5.8%) were called active. A call without a number means that no potency is given here. Roughly 22% stayed inconclusive and do not appear here. Calls follow the shape of the dose curve; as a rule, active = well fitted inhibition curve with a large enough effect; inconclusive = small, poorly fitted or top-dose-only effect, or another doubt; inactive = no such curve, though single readings can be large or run the other way. The sample as a whole holds a higher share of actives than the screen did.
Potency is read from the fitted curve at half-maximal effect.

The nature of this test: Primary qHTS for delayed death inhibitors of the malarial parasite plastid, 48 hour incubation. The note with it: P. falciparum luciferase growth in erythrocytes; series mostly up to 28.7 µM. An excerpt:
The goal of this screen is to discover new antimalarial compounds that act by inhibiting the development of the apicoplast in the malarial parasite Plasmodium falciparum. The biochemical processes that make this organelle essential for erythrocytic stage parasites are not well understood. However, antibiotics such as azithromycin and tetracycline, which target the apicoplast translational machinery, have a potent antimalarial effect.
We have developed a cell-based assay that measures parasite growth based on the expression of an integrated copy of a firefly luciferase reporter. To detect small molecules that cause this "delayed death" phenotype, erythrocytes infected with the luciferase-expressing parasites were incubated with compounds for either one or two generations, corresponding to 48 and 96 hours, respectively. Compounds that inhibit parasite growth in the second generation, but not the first, should be enriched in antimalarials that target the apicoplast. Growth inhibition is detected by a decrease in luciferase activity.
Assay Provider: David Fidock and Eric Ekland, Columbia University
Keywords: NIH Roadmap, MLPCN, MLI, MLSMR, qHTS, NCGC, qHTS, malaria, luciferase, viability
Four microliters of culture medium (RPMI 1640 with 0.5% w/v Albumax (GIBCO), 24 mM sodium bicarbonate and 10 ug/mL gentamycin) were dispensed by a Multi-drop Combi into white solid 1536-well plates (Grenier) and 23 nL compound was added by a pin tool. Four microliters of infected erythrocytes (2% hematocrit, 0.1% parasitemia final concentration) in culture medium were dispensed and the plates incubated for 48 hours at 37 C in 5% CO2. Two microliters of luciferase detection reagent was added and luminescence was detected by a ViewLux (PerkinElmer) reader.
For the compound `COc1ccc(Cl)cc1C(=O)NCc1cn(C)nc1C`, the Potency result was “inactive”.
For the compound `COc1ccccc1NC(=O)COC(=O)Cc1ccc(S(=O)(=O)N2CCCCC2)s1`, the Potency entry is “inactive”.
As to `CN1CCN(C(=O)c2ccccc2NC(=O)COc2ccccc2Cl)CC1`, the Potency result was “inactive”.
Regarding `COC(=O)c1ccc(CSc2nc3ccccc3c(=O)n2-c2cccc(OC)c2)o1`, the Potency is 13.1 µM (active).
On to `O=C(CSc1nc(C2CC2)nc2ccccc12)Nc1cccc(O)c1`, for which the Potency result was “inactive”.
With `CNc1nc(Nc2ccc(C)c(Cl)c2)nc(N)c1[N+](=O)[O-]`, the Potency result was “inactive”.
For the compound `Cc1ccc(OCC(=O)NC(C)c2ccccc2)cc1C` (stereo not drawn), the Potency entry is “inactive”.
On to `Clc1ccc(C[n+]2cc(-c3ccc(Cl)cc3)n3c2CCC3)cc1`, for which the Potency is 0.828 µM (active).
With `COc1ccc(NC(=O)CCCC(=O)c2ccccc2)cc1` the entry was “inactive”.
For `COc1ccc(Cl)cc1NS(=O)(=O)c1cccc(C(=O)NCC2CCCO2)c1` (stereo not drawn), the Potency entry is “inactive”.
For the compound `O=C(Nc1ccc(N2CCCCC2)cc1)c1cc(S(=O)(=O)N2CCOCC2)ccc1F`, the Potency result is “inactive”.
In the case of `CSCCC(NC(=O)c1ccco1)C(=O)NCCc1ccc(F)cc1` (stereo not drawn), the Potency entry was “inactive”.
`O=C(CCl)NNc1nc(-c2ccccc2)c2cc(Cl)ccc2n1`: the Potency result is “inactive”.
For the compound `COC(=O)CN1C(=O)[C@H]2[C@@H](/C=C/c3ccccc3)N3C(=O)CN(Cc4ccccc4)C(=O)[C@@]3(Cc3ccccc3)[C@H]2C1=O`, the Potency entry was “inactive”.
Regarding `CCOc1cc(/C=N/Nc2cc(C)nc3ccc(C)cc23)ccc1O`, the Potency result is “inactive”.
With `COc1c(C)cc(C(=O)C2CCCN(S(=O)(=O)c3c(C)noc3C)C2)cc1C` (stereo not drawn) the figure was 9.28 µM (active); with `COc1ccc(CCNS(=O)(=O)c2cccc([N+](=O)[O-])c2)cc1`, “inactive”.
For `Cc1cc(C)n(-c2ccc(NC(=O)C3CCCCN3C(=O)c3cccs3)cc2)n1` (stereo not drawn), the Potency result was “inactive”.
With `CCc1ccccc1NC(=O)NCCN1CCCCC1` the entry was “inactive”; with `COc1ccc(C(=O)CN(C(=O)c2ccc(Cl)cc2)N2C(=O)c3ccccc3C2=O)cc1`, “inactive”.
Turning to `CC(CN1CCOCC1)c1ccccc1` (stereo not drawn), the Potency result was “inactive”.
As for `COc1cc(/C=N/N2CCN(c3ccccc3)CC2)ccc1OC(C)=O`, the Potency result is “inactive”.
Regarding `O=C(CC1N=C2c3ccccc3N=C(SCc3ccccc3Cl)N2C1=O)NCc1ccco1` (stereo not drawn), the Potency was 4.65 µM (active).
For the compound `O=C(OC1CCOC1=O)c1cccc(S(=O)(=O)Nc2ccc(F)cc2)c1` (stereo not drawn), the Potency entry was “inactive”.
With `O=C(NCCS(=O)(=O)N1CCN(c2ccccc2)CC1)c1ccco1` the entry was “inactive”; with `O=C(N/N=C\c1cc2c(cc1Cl)OCO2)c1ccc(Br)s1`, “inactive”.
With `Cc1c(CCOC(=O)CC23CC4CC(CC(C)(C4)C2)C3)sc[n+]1Cc1ccc([N+](=O)[O-])cc1` the figure was 2.62 µM (active); with `COc1ccccc1C(=O)NC(CCSC)C(=O)N1CCN(C(C)=O)CC1` (stereo not drawn), “inactive”.
